{"source": "ChEMBL document CHEMBL3433997", "about": "“St. Jude Leishmania screening dataset” (2016)", "assay_type_in_all_cases": "functional", "key": {"[1]": {"target": "Solute carrier family 2, facilitated glucose transporter member 1 (Homo sapiens) (UniProt P11166)", "sequence (P11166 whole entry)": "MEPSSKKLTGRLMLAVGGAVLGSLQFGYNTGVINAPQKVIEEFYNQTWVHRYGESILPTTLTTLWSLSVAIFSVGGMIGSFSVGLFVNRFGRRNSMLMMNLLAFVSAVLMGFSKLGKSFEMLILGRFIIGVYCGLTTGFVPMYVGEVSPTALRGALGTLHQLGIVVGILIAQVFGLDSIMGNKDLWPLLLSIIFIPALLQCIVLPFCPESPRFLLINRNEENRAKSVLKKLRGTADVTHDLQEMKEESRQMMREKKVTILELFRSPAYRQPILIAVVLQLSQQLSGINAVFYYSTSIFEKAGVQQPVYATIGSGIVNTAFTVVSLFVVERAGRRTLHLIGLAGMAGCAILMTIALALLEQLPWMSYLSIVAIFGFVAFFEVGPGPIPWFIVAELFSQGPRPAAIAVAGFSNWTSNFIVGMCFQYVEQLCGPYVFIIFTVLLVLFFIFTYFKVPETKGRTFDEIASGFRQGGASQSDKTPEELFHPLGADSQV", "assay": "ST_JUDE_LEISH: Cytotoxicity at 2uM final concentration against transgenic Leishmania Mexicana promastigotes LmGLUT1 that are glucose transport deficient and complemented with the human glucose transporter GLUT1. Activity is measured by DNA content using SYBR green in vitro"}, "[2]": {"target": "Hexose transporter 1 (Plasmodium falciparum) (UniProt O97467)", "assay": "ST_JUDE_LEISH: Cytotoxicity at 2uM final concentration against transgenic Leishmania Mexicana promastigotes LmPfHT that are glucose transport deficient and complemented with the Plasmodium falciparum hexose transporter. Activity is measured by DNA content using SYBR green in vitro"}, "[3]": {"target": "Glucose transporter (Leishmania mexicana) (UniProt O61059)", "assay": "ST_JUDE_LEISH: Cytotoxicity at 2uM final concentration against transgenic Leishmania Mexicana promastigotes LmGT2 that are glucose transport deficient and complemented with the L. Mexicana glucose transporter 2. Activity is measured by DNA content using SYBR green in vitro"}}}
{"smiles": "CC(=O)Nc1ncc(C(=O)Nc2cccc(-c3ccc(-c4nc5ccccc5[nH]4)cc3)c2)s1", "values": [{"measurement": "inhibition", "setting": "[1]", "value": 1.69, "unit": "%"}, {"measurement": "inhibition", "setting": "[2]", "value": 1.26, "unit": "%"}, {"measurement": "inhibition", "setting": "[3]", "value": 1.08, "unit": "%"}]}
{"smiles": "Cc1nc(-c2cccc(NCc3ccccc3)c2)[nH]c1C", "values": [{"measurement": "inhibition", "setting": "[1]", "value": 6.94, "unit": "%"}, {"measurement": "inhibition", "setting": "[2]", "value": 7.04, "unit": "%"}, {"measurement": "inhibition", "setting": "[3]", "value": 1.13, "unit": "%"}]}
{"smiles": "OCCC1CCN(Cc2ccc(-c3ccc(-c4nc5ccccc5[nH]4)cc3)cc2)CC1", "values": [{"measurement": "inhibition", "setting": "[1]", "value": 8.45, "unit": "%"}, {"measurement": "inhibition", "setting": "[2]", "value": 5.85, "unit": "%"}, {"measurement": "inhibition", "setting": "[3]", "value": 5.76, "unit": "%"}]}
{"smiles": "COc1ccccc1NC(=O)Nc1cccc(-c2ccc(-c3nc4cccc(C)c4[nH]3)s2)c1", "values": [{"measurement": "inhibition", "setting": "[1]", "value": 3.95, "unit": "%"}, {"measurement": "inhibition", "setting": "[2]", "value": 6.34, "unit": "%"}, {"measurement": "inhibition", "setting": "[3]", "value": 3.94, "unit": "%"}]}
{"smiles": "N#Cc1ccc(CN2CCC(Oc3ccc(NC(=O)c4ccccc4)cc3Cl)CC2)cc1", "values": [{"measurement": "inhibition", "setting": "[1]", "value": 0.83, "unit": "%"}, {"measurement": "inhibition", "setting": "[2]", "value": -1.16, "unit": "%"}, {"measurement": "inhibition", "setting": "[3]", "value": 1.28, "unit": "%"}]}
{"smiles": "O=C(COc1ccccc1)NC1CCN(c2ccnc3cc(Cl)ccc23)C1", "note": "(centres undefined)", "values": [{"measurement": "inhibition", "setting": "[1]", "value": 0.14, "unit": "%"}, {"measurement": "inhibition", "setting": "[2]", "value": 1, "unit": "%"}, {"measurement": "inhibition", "setting": "[3]", "value": 1.75, "unit": "%"}]}
{"smiles": "O=C(Nc1cccnc1)c1cn(-c2ccccc2)nc1-c1cccs1", "values": [{"measurement": "inhibition", "setting": "[1]", "value": 3.18, "unit": "%"}, {"measurement": "inhibition", "setting": "[2]", "value": 1.81, "unit": "%"}, {"measurement": "inhibition", "setting": "[3]", "value": -1.31, "unit": "%"}]}
{"smiles": "COc1ccc(CNC2Cc3ccccc3C2)cc1-c1ccc(S(=O)(=O)NCCN2CCCC2)c(F)c1", "values": [{"measurement": "inhibition", "setting": "[1]", "value": 28.3, "unit": "%"}, {"measurement": "inhibition", "setting": "[2]", "value": 14, "unit": "%"}, {"measurement": "inhibition", "setting": "[3]", "value": 6.14, "unit": "%"}]}
{"smiles": "O=C(Nc1ccc(OC2CCN(Cc3ccccc3)CC2)c(Cl)c1)c1ccsc1", "values": [{"measurement": "inhibition", "setting": "[1]", "value": 2.2, "unit": "%"}, {"measurement": "inhibition", "setting": "[2]", "value": 2.35, "unit": "%"}, {"measurement": "inhibition", "setting": "[3]", "value": 2.24, "unit": "%"}]}
{"smiles": "O=C(Nc1ccnc2ccccc12)NC1CCN(Cc2ccccc2)CC1", "values": [{"measurement": "inhibition", "setting": "[1]", "value": 3.42, "unit": "%"}, {"measurement": "inhibition", "setting": "[2]", "value": 3.28, "unit": "%"}, {"measurement": "inhibition", "setting": "[3]", "value": 3.89, "unit": "%"}]}
{"smiles": "CCOc1ccc(-c2cc3nc(C4CCNCC4)c(C(=O)Nc4ccc(C)cc4Cl)cn3n2)cc1", "values": [{"measurement": "inhibition", "setting": "[1]", "value": 4.75, "unit": "%"}, {"measurement": "inhibition", "setting": "[2]", "value": -0.08, "unit": "%"}, {"measurement": "inhibition", "setting": "[3]", "value": 1.29, "unit": "%"}]}
{"smiles": "Cc1ccc(C(C)C)c(Oc2ccc3nc(N)nc(N)c3c2)c1", "values": [{"measurement": "inhibition", "setting": "[1]", "value": 13.2, "unit": "%"}, {"measurement": "inhibition", "setting": "[2]", "value": 8.97, "unit": "%"}, {"measurement": "inhibition", "setting": "[3]", "value": 5.01, "unit": "%"}]}
{"smiles": "CS(=O)(=O)N(c1cccc(F)c1)c1cc(C(=O)N[C@@H](Cc2ccccc2)[C@H](O)CNCc2cccc(C(F)(F)F)c2)cc(N2CCCC2=O)c1", "values": [{"measurement": "inhibition", "setting": "[1]", "value": -2.34, "unit": "%"}, {"measurement": "inhibition", "setting": "[2]", "value": -1.22, "unit": "%"}, {"measurement": "inhibition", "setting": "[3]", "value": -0.57, "unit": "%"}]}
